The values that follow come from PubChem BioAssay AID841 (Emory University Molecular Libraries Screening Center, 2007).

The campaign covered roughly 140,000 compounds. About 2,100 (1.5%) were called active. This is one part of a sample in which actives are shown more often than they occur. Unmarked numbers belong to inactive results. No stated cut-off is given here; in the data, active means protection mostly above about 24% (no sharp cut-off); inactive means mostly below about 26%.

The nature of the test: compounds protecting cells from measles virus cytopathic effect, primary screen, measles RdRp inhibitor project, single point, MLSMR library, absorbance (AID 841). The conditions noted are these: Measles virus-infected cells, CPE protection, at 4 µM, stronger effect = higher value. For orientation: Cytopathic effects are the visible damage that an infection or toxin causes in cultured cells.
On to `O=C(/C=C/Nc1ccccc1)c1cnc(-c2ccccc2)s1`, for which the protection (pct of control) is 62.4% (active).

For the molecule `O=C(Nc1ccc2c(c1)OCCO2)C1CCCN(c2ncccn2)C1` (stereo not given), the protection (pct of control) was 7.15%.

Consider `O=C(OCC(O)C(O)COC(=O)c1ccccc1)c1ccccc1` (stereo not given), for which the protection (pct of control) was 37.5% (active).

On to `CCCCCOc1ccc(/C=C/C(=O)NCCc2nc3ccccc3[nH]2)cc1OC`, for which the protection (pct of control) was 1.18%.

As to `Cc1ccc(N2C(=O)C(NC(=O)c3c(F)cccc3F)(C(F)(F)F)C3=C2CC(C)(C)CC3=O)cc1` (stereo not given), the protection (pct of control) was 5.53%.

With `COc1ccc([C@H]2[C@H](C(C)=O)N3N=Cc4ccccc4C3C23C(=O)OC(C)(C)OC3=O)cc1` (stereo not given in full), the protection (pct of control) was 9.43%.

For the molecule `CCc1cccc(CC)c1NC(=O)COc1ccccc1C(=O)c1cc(C#N)c(=O)n(C2CCCCC2)c1`, the protection (pct of control) is 11.3%.

In the case of `COc1ccccc1-c1nnc(SCC(=O)Nc2cc(C)on2)o1`, the protection (pct of control) is 14.9%.

`CC(=O)Nc1cccc(NC(=O)c2c(-c3ccccc3)noc2C)c1`: the protection (pct of control) is 14.1%.

For the molecule `COc1ccccc1CC(=O)Nc1ccc([N+](=O)[O-])cc1OC`, the protection (pct of control) is 14.5%.

Turning to `O=C(CSc1ncn[nH]1)Nc1nsc(-c2ccccc2)n1`, the protection (pct of control) was 2.9%.

For the molecule `C=CCn1c(-c2ccc3[nH]c(C)c(C)c3c2)n[nH]c1=S`, the protection (pct of control) was 41.1% (active).

On to `COc1cc(/C=N\NC(=O)c2nonc2N)c(OC)cc1Br`, for which the protection (pct of control) is 4.84%.

Turning to `Cc1ccc(N=C2NC(=O)c3cccc([N+](=O)[O-])c32)cc1`, the protection (pct of control) was 8.24%.

Take `CCOC(=O)c1c(C)[nH]c(=S)c(C#N)c1-c1ccccc1`: the protection (pct of control) is 1.99%.

With `Fc1c(F)c(C(F)(F)F)c(F)c(F)c1N1CCN(c2ccc3nnc(C(F)(F)F)n3n2)CC1`, the protection (pct of control) is 52.3% (active).

For `Cc1ccc(-c2nn(-c3ccccc3)cc2/C=N/NC(=O)c2ccc3c(c2)OCO3)cc1`, the protection (pct of control) is 11.1%.

For `CC(=O)c1ccc(N2CCN(C(=O)c3ccc4nc[nH]c4c3)CC2)cc1`, the protection (pct of control) is 20.3%.

Turning to `C=CCSc1nnc(Cn2c(=O)sc3ccccc32)n1C`, the protection (pct of control) is 12.3%.

For the molecule `Cc1ccccc1C(OCC(O)CN1CCCCC1CCO)c1ccccc1` (stereo not given), the protection (pct of control) is 4.74%.

Take `Cc1cc(C)cc(OCC(=O)NNC(=O)CCN2C(=O)c3ccccc3C2=O)c1`: the protection (pct of control) is 9.19%.

In the case of `C=CCn1c(=N)n(CC(O)COc2ccc(OC)cc2)c2ccccc21` (stereo not given), the protection (pct of control) is 19.9%.

Turning to `CCCSc1nc2c(c(=O)n(C)c(=O)n2C)n1Cc1ccc(C)cc1`, the protection (pct of control) is 16.6%.

`COCc1c(C(=O)N/N=C/C2CC=CCC2)nnn1-c1nonc1N` (stereo not given): the protection (pct of control) was 5.58%.

Consider `COC(=O)C(C)Sc1nc2c(c(=O)n(C)c(=O)n2C)n1Cc1cccc(C)c1` (stereo not given), for which the protection (pct of control) is 13.3%.

`Cc1cccc(Cn2c(SCCO)nc3c2c(=O)n(C)c(=O)n3C)c1`: the protection (pct of control) was 38.3% (active).

For the molecule `Cc1nc2ccccc2c2oc(C(=O)NCC3CCCO3)cc12` (stereo not given), the protection (pct of control) was 13.5%.

With `Cc1cc(C)c(C2C3=C(Nc4c2c(C)nn4-c2ccccn2)c2ccccc2C3=O)c(C)c1` (stereo not given), the protection (pct of control) was 7.66%.

Take `COc1ccc(C(=O)Nc2sc(C)c(C)c2CN2CCOCC2)cc1`: the protection (pct of control) was 13.1%.

Turning to `O=C(/C=C/c1ccc2c(c1)OCO2)NCc1ccc(F)cc1`, the protection (pct of control) is 5.86%.

In the case of `CCOC(=O)N1CCN(C(=O)Cc2ccc(-n3c(=S)[nH]c4ccccc4c3=O)cc2)CC1`, the protection (pct of control) is 49% (active).

As for `CC1(C)CC(=O)C2=C(C1)Nc1cc(C(=O)c3ccccc3)ccc1NC2c1ccccn1` (stereo not given), the protection (pct of control) is 2.11%.

Consider `CCN=C1S/C(=C\c2cc(Br)ccc2OCC(=O)OCC)C(=O)N1CC`, for which the protection (pct of control) was 4.59%.

For `COc1cc(/C=C/C(=O)OCC(=O)Nc2cccc(Oc3ccccc3)c2)ccc1O`, the protection (pct of control) was 11.5%.

For the molecule `Cc1nn(-c2ccccc2)c(Cl)c1C(=O)Nc1ccccc1`, the protection (pct of control) is 5.22%.

Consider `CCc1ccc(Oc2coc3cc(OC(=O)c4cc5ccccc5oc4=O)ccc3c2=O)cc1`, for which the protection (pct of control) is 5.53%.

As to `CCCc1cc(=O)[nH]c(SCC(=O)OCc2ccccc2)n1`, the protection (pct of control) was 13.7%.

As for `COc1cccc(C2SCC(=O)N2c2cccc(C)c2)c1OC` (stereo not given), the protection (pct of control) was 8.06%.

For the molecule `O=C(O)c1ccc2c(c1)C(=O)N(NC(=O)c1ccc(O)cc1)C2=O`, the protection (pct of control) was 16.8%.

As to `Cc1ccc(-c2csc(SCC(=O)Nc3cc(C)on3)n2)cc1`, the protection (pct of control) is 7.27%.

Regarding `NC1=NC(=O)C(Cc2cccc(Cl)c2Cl)S1` (stereo not given), the protection (pct of control) is 22.3%.

On to `CONc1nc2nonc2nc1NOC`, for which the protection (pct of control) is 8.78%.

As for `Cc1n[nH]c(=S)n1/N=C/c1ccc(Br)o1`, the protection (pct of control) was 7.57%.

Regarding `CC(C)c1nccn1S(=O)(=O)c1cc([N+](=O)[O-])ccc1Cl`, the protection (pct of control) is 14.2%.

As for `CC1(C)CCc2nc(SCc3ccccc3)c(C#N)cc2C1`, the protection (pct of control) was 17.7%.

For `O=C(NNc1ccccn1)c1ccc(Cl)nc1`, the protection (pct of control) was 3.74%.

For the molecule `CCOC(=O)C1CCN(C(=O)/C=C/c2cc(OC)c(OC)c(OC)c2)CC1`, the protection (pct of control) was 18%.

As to `CCOc1ccc(S(=O)(=O)n2ccnc2)c2ccccc12`, the protection (pct of control) is 40.7% (active).

For `CCCc1cc(=O)n2[nH]c(SCc3ccccc3)nc2n1`, the protection (pct of control) is 90% (active).

Consider `CCCCCCOC(=O)NCC(O)c1ccccc1` (stereo not given), for which the protection (pct of control) was 31.3% (active).

`CCOC(=O)c1c(NC(=S)NC(=O)c2ccco2)sc2c1CCCC2`: the protection (pct of control) is 37%.

With `Cc1ccc2[nH]c(C(=O)O)c(NC(=O)c3ccccc3[N+](=O)[O-])c2c1`, the protection (pct of control) was 14.1%.

Consider `Cc1cc(-c2ccc(/C=N/n3cnnc3)o2)c([N+](=O)[O-])cc1C`, for which the protection (pct of control) was 28.4%.

In the case of `CC1(C)C(C=C(Cl)Cl)C1C(=O)N(Cc1ccc(Cl)cc1)C1CCS(=O)(=O)C1` (stereo not given), the protection (pct of control) is 9.24%.

As for `COc1ccc(Cl)cc1C(=O)NCC#N`, the protection (pct of control) is 16.7%.

`COc1ccc(Br)cc1CN(C)CC(=O)Nc1cc([N+](=O)[O-])ccc1OC`: the protection (pct of control) was 4.74%.

As for `CCOc1cc(/C=N/O)ccc1OCc1ccccc1F`, the protection (pct of control) was 36.5% (active).

Regarding `CCCc1cc(=O)[nH]c(SCc2ccc(C#N)cc2)n1`, the protection (pct of control) was 2.18%.

For the molecule `CCCc1ccc(-c2csc(NC(=O)Cc3cccs3)n2)cc1`, the protection (pct of control) was 25%.

Regarding `Cc1ccc2nsnc2c1NC(=O)c1ccccc1[N+](=O)[O-]`, the protection (pct of control) is 5.19%.

In the case of `Cc1cc(C)c(NC(=O)CS(=O)CC(=O)Nc2cccnc2)c(C)c1` (stereo not given), the protection (pct of control) is 56.7% (active).

Consider `CCOC(=O)NCc1ccc2c(c1)OCO2`, for which the protection (pct of control) is 22%.

`O=C(CN1CCc2ccccc21)NC(c1ccccc1)c1ccccc1`: the protection (pct of control) was 11.6%.

Turning to `CNC(=S)N1CCN(c2ccccn2)CC1`, the protection (pct of control) was 3.85%.

Consider `COc1ccc(NC(=O)CN(Cc2ccccc2)S(C)(=O)=O)cc1OC`, for which the protection (pct of control) is 34.5%.

For `O=C1CC(c2cccc(F)c2)C2=C(CCCC2=O)N1` (stereo not given), the protection (pct of control) was 11.2%.

As for `CCC(C)(C)C1CCC(=NNC(=O)c2ccc(Br)o2)CC1` (stereo not given), the protection (pct of control) was 39% (active).

As to `O=C(CCSCCc1ccccn1)Nc1nccs1`, the protection (pct of control) is 45.9% (active).

For the molecule `CCOc1ccc(S(=O)(=O)N2CCCCCC2)c2ccccc12`, the protection (pct of control) was 3.16%.

Turning to `Cc1ccccc1C(OCCN(C)C)C1CCCCC1` (stereo not given), the protection (pct of control) was 53.1% (active).

As to `COc1ccccc1NC(=O)CSc1nc2sc(C)c(C)c2c(=O)n1Cc1ccco1`, the protection (pct of control) is 48.9% (active).

On to `Cc1cccc(-n2c(N)cc(=O)nc2SC(C)C(=O)NC2CCCCC2)c1` (stereo not given), for which the protection (pct of control) was 20.2%.

As to `Cc1cc(OC(=O)c2c(Cl)cccc2Cl)nc(C)n1`, the protection (pct of control) is 8.28%.

Take `O=C(N/N=C\c1ccc(Br)cc1)c1ccc(Cn2cccn2)o1`: the protection (pct of control) was 5.4%.

Take `COC(=O)C1=CN(C)C=C(C(=O)OC)C1c1ccc(Cl)cc1Cl`: the protection (pct of control) is 4.66%.

On to `CCc1cc(-c2n[nH]c(=S)n2CC(C)C)cs1`, for which the protection (pct of control) was 1.82%.

Turning to `O=C(Nc1ccccc1)N1CCN(Cc2ccccc2)CC1`, the protection (pct of control) was 65.6% (active).

With `C=CCN(c1ccc(C(=O)Nc2cc(C)cc(C)c2)cc1)S(C)(=O)=O`, the protection (pct of control) is 12.6%.

As for `COc1cccc2c1OCC1COc3c(c(=O)n(C)c(=O)n3C)C21` (stereo not given), the protection (pct of control) is 23.9%.

Take `CCCCC(NS(=O)(=O)c1ccc(C)cc1)C(=O)Oc1ccc2c3c(c(=O)oc2c1)CCC3` (stereo not given): the protection (pct of control) was 9.68%.

With `COc1ccc(S(=O)(=O)NC(C)C)cc1C(=O)NC1CCCCC1`, the protection (pct of control) is 6.76%.

For the molecule `CCCCOc1ccc(NC(=O)[C@@H]2CCCN2C(=O)C2CCN(S(=O)(=O)c3ccc(C)cc3)CC2)cc1`, the protection (pct of control) was 12.8%.

Regarding `CCN(CC)C(=O)c1sc(NC(=O)c2ccco2)c(C#N)c1C`, the protection (pct of control) was 10.4%.

On to `CN(C(=O)c1c(Cl)cnn1C)C12CC3CC(CC(C3)C1)C2`, for which the protection (pct of control) was 6.9%.

For the molecule `COc1ccc(NC(=O)CSc2nnc(-c3cccs3)n2Cc2ccco2)cc1OC`, the protection (pct of control) was 5.61%.

Consider `N=C(N)SCc1cccc2ccccc12`, for which the protection (pct of control) was 32.9%.

With `O=S(=O)(/N=C(/Nc1ccccc1)c1ccccc1)c1cccs1`, the protection (pct of control) was 4.51%.

For `COCCCNC(=S)NC(=O)c1ccc([N+](=O)[O-])cc1`, the protection (pct of control) is 65.1% (active).

Consider `Cc1cc(C)c(S(=O)(=O)c2ccccc2)c(OC(=O)c2c(F)cccc2Cl)n1`, for which the protection (pct of control) was 38.9% (active).

As to `CCNC(=S)N1CCN(C(=O)c2ccco2)CC1`, the protection (pct of control) is 9.63%.

Turning to `CS(=O)(=O)c1ccc2nc(NC(=O)C3C4C=CC(C4)C3C(=O)O)sc2c1` (stereo not given), the protection (pct of control) is 18.3%.

As for `C/C(CC(=O)Nc1cccc(F)c1)=N\NC(=O)C(=O)NC1CCCCC1`, the protection (pct of control) was 2.76%.

In the case of `COc1cc(/C=N/n2c(C)n[nH]c2=S)ccc1OCc1ccccc1`, the protection (pct of control) is 79.2% (active).

`COc1ccc(S(=O)(=O)Nc2ccc(F)cc2)c(C)c1C`: the protection (pct of control) was 62% (active).

On to `O=c1cc(CSc2ccc(Cl)cc2)nc(N2CCOCC2)[nH]1`, for which the protection (pct of control) is 15.7%.
